# Measured values as given in the supplement of paper PMC8728848.
# The sample as a whole holds a higher share of the strongest signals than the screen did.
# Tests used:
# Experiment in all cases: glycan array binding signal (z-score within array); higher = stronger binding
# Settings in all cases: glycan notation: IUPAC condensed, linker removed
# [1] = target: Fuc(a1-2)Gal(b1-3)GalNAc
# Summary of the method: (§1)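 The binding signal is a Z-score computed within each array. Data were drawn from 3228 arrays in the Consortium for Functional Glycomics database, restricted to those with a known protein sequence. Scores were averaged over arrays of the same protein sequence at different concentrations or buffers, and over linkers, and negative values can be taken as non-binding.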
# [2] = target: Fuc(a1-2)Gal(b1-3)GalNAc(a1-3)[Fuc(a1-2)]Gal(b1-4)Glc
# Summary of the method: as §1
# [3] = target: Fuc(a1-2)Gal(b1-3)GalNAc(b1-4)[Neu5Ac(a2-3)]Gal(b1-4)Glc
# Summary of the method: as §1
# [4] = target: Fuc(a1-2)Gal(b1-3)[Fuc(a1-4)]GlcNAc
# Summary of the method: as §1
# [5] = target: Fuc(a1-2)Gal(b1-3)[Fuc(a1-4)]GlcNAc(b1-3)[Gal(b1-4)GlcNAc(b1-6)]Gal(b1-4)Glc
# Summary of the method: as §1
# [6] = target: Fuc(a1-2)Gal(b1-4)[Fuc(a1-3)]GlcNAc(b1-2)Man(a1-3)[Fuc(a1-2)Gal(b1-4)[Fuc(a1-3)]GlcNAc(b1-2)Man(a1-6)]Man(b1-4)GlcNAc(b1-4)GlcNAc
# Summary of the method: as §1
# [7] = target: Fuc(a1-2)Gal(b1-4)[Fuc(a1-3)]GlcNAc(b1-3)Gal(b1-4)[Fuc(a1-3)]GlcNAc(b1-3)Gal(b1-4)[Fuc(a1-3)]GlcNAc
# Summary of the method: as §1
# [8] = target: Fuc(a1-2)[GalNAc(a1-3)]Gal(b1-4)GlcNAc
# Summary of the method: as §1
# [9] = target: Fuc(a1-3)[Gal(b1-4)]GlcNAc(b1-3)GalNAc
# Summary of the method: as §1
# [10] = target: Gal(a1-3)Gal(b1-3)[Fuc(a1-4)]GlcNAc(b1-2)Man(a1-3)[Gal(a1-3)Gal(b1-3)[Fuc(a1-4)]GlcNAc(b1-2)Man(a1-6)]Man(b1-4)GlcNAc(b1-4)GlcNAc
# Summary of the method: as §1
# [11] = target: Gal(a1-3)Gal(b1-4)Glc
# Summary of the method: as §1
# [12] = target: Gal(a1-3)Gal(b1-4)GlcNAc(b1-3)GalNAc
# Summary of the method: as §1
# [13] = target: Gal(a1-3)[Gal(a1-4)]Gal(b1-4)GlcNAc
# Summary of the method: as §1
# [14] = target: Gal(a1-4)Gal(b1-4)GlcNAc
# Summary of the method: as §1
# [15] = target: Gal(a1-4)GlcNAc
# Summary of the method: as §1
# [16] = target: Gal(b1-3)GalNAc(a1-3)[Fuc(a1-2)]Gal(b1-4)Glc
# Summary of the method: as §1
# [17] = target: Gal(b1-3)GlcNAc
# Summary of the method: as §1
# [18] = target: Gal(b1-3)GlcNAc(b1-3)Gal(b1-4)GlcNAc
# Summary of the method: as §1
# [19] = target: Gal(b1-4)GlcNAc(b1-2)Man(a1-3)[Gal(b1-4)GlcNAc(b1-2)Man(a1-6)]Man(b1-4)GlcNAc(b1-4)GlcNAc
# Summary of the method: as §1
# [20] = target: Gal(b1-4)GlcNAc(b1-2)Man(a1-6)[GlcNAc(b1-2)Man(a1-3)]Man(b1-4)GlcNAc(b1-4)GlcNAc
# Summary of the method: as §1
# [21] = target: Gal3S(b1-4)Glc6S
# Summary of the method: as §1
# [22] = target: GalNAc(a1-3)Gal
# Summary of the method: as §1
# [23] = target: GalNAc(b1-3)GalNAc
# Summary of the method: as §1
# [24] = target: GalNAc(b1-4)GlcNAc
# Summary of the method: as §1
# [25] = target: GlcNAc(a1-4)Gal(b1-3)GlcNAc
# Summary of the method: as §1
# [26] = target: GlcNAc(b1-2)Gal(b1-3)GalNAc
# Summary of the method: as §1
# [27] = target: GlcNAc(b1-2)Man(a1-3)[GlcNAc(b1-2)Man(a1-6)]Man(b1-4)GlcNAc(b1-4)GlcNAc
# Summary of the method: as §1
# [28] = target: Kdn(a2-3)Gal(b1-3)GlcNAc
# Summary of the method: as §1
# [29] = target: Kdn(a2-3)Gal(b1-4)[Fuc(a1-3)]GlcNAc
# Summary of the method: as §1
# [30] = target: Kdn(a2-6)Gal(b1-4)GlcNAc
# Summary of the method: as §1
# [31] = target: Man(a1-2)Man(a1-2)Man(a1-6)[Man(a1-3)]Man
# Summary of the method: as §1
# [32] = target: Man(a1-2)Man(a1-3)Man
# Summary of the method: as §1
# [33] = target: Man(a1-3)[Man(a1-6)]Man
# Summary of the method: as §1
# [34] = target: Man(a1-3)[Man(a1-6)]Man(a1-6)[Man(a1-3)]Man
# Summary of the method: as §1
# [35] = target: Neu5Ac(a2-3)Gal(b1-4)[Fuc(a1-3)]GlcNAc(b1-3)GalNAc
# Summary of the method: as §1
# [36] = target: Neu5Ac(a2-6)Gal
# Summary of the method: as §1
# [37] = target: Neu5Ac(a2-6)Gal(b1-4)GlcNAc(b1-3)GalNAc
# Summary of the method: as §1
# [38] = target: Neu5Ac(a2-6)GalNAc
# Summary of the method: as §1
# [39] = target: Neu5Ac(a2-6)GlcNAc(b1-4)GlcNAc
# Summary of the method: as §1
# [40] = target: Neu5Ac(a2-8)Neu5Ac
# Summary of the method: as §1
# [41] = target: Neu5Ac(a2-8)Neu5Ac(a2-3)[GalNAc(b1-4)]Gal(b1-4)Glc
# Summary of the method: as §1
binder,measurement,setting,value
"AcfC (Vibrio cholerae), Q57410 (protein) MKSKNRFLLISLLSFSTSVFADVNLYGPGGPHVPLIKVAESFEKSQSKRVNITFGPQATWNDKAKKNADILFGASEHSALAIAEGHSERFSKFNIHPVFMREAIILVKKGNPKNIKGMADLLKPGIGIVVNDGAGVSNTSGTAVWEDSVGRMKNVEKLQAFRSNIHVFAPNSGSARKAFVDGEDIDAWITWVDWAIANPTIGDMVRMEDEYRIYRDFNVVLAKNPSSEAIDFFDYLTKSKDAEAIFQHYGWFK",glycan array binding signal (z-score),[1],0.244
same,glycan array binding signal (z-score),[2],-1.2
same,glycan array binding signal (z-score),[3],-0.09
same,glycan array binding signal (z-score),[4],3.03
same,glycan array binding signal (z-score),[5],1.12
same,glycan array binding signal (z-score),[6],3.03
same,glycan array binding signal (z-score),[7],2.22
same,glycan array binding signal (z-score),[8],-0.063
same,glycan array binding signal (z-score),[9],1.43
same,glycan array binding signal (z-score),[10],4.58
same,glycan array binding signal (z-score),[11],-0.864
same,glycan array binding signal (z-score),[12],-0.809
same,glycan array binding signal (z-score),[13],-0.149
same,glycan array binding signal (z-score),[14],0.091
same,glycan array binding signal (z-score),[15],0.322
same,glycan array binding signal (z-score),[16],0.135
same,glycan array binding signal (z-score),[17],0.247
same,glycan array binding signal (z-score),[18],-0.979
same,glycan array binding signal (z-score),[19],3
same,glycan array binding signal (z-score),[20],0.212
same,glycan array binding signal (z-score),[21],0.515
same,glycan array binding signal (z-score),[22],0.334
same,glycan array binding signal (z-score),[23],0.05
same,glycan array binding signal (z-score),[24],0.088
same,glycan array binding signal (z-score),[25],0.098
same,glycan array binding signal (z-score),[26],-0.601
same,glycan array binding signal (z-score),[27],0.375
same,glycan array binding signal (z-score),[28],0.128
same,glycan array binding signal (z-score),[29],-0.465
same,glycan array binding signal (z-score),[30],-0.748
same,glycan array binding signal (z-score),[31],-0.753
same,glycan array binding signal (z-score),[32],-0.096
same,glycan array binding signal (z-score),[33],-0.136
same,glycan array binding signal (z-score),[34],0.134
same,glycan array binding signal (z-score),[35],6.97
same,glycan array binding signal (z-score),[36],2.2
same,glycan array binding signal (z-score),[37],-0.94
same,glycan array binding signal (z-score),[38],-1.62
same,glycan array binding signal (z-score),[39],-0.781
same,glycan array binding signal (z-score),[40],0.214
same,glycan array binding signal (z-score),[41],-0.835
